Active and inactive are the calls of the source. Rule for the calls: active = hit-call score of the fitted dose curve at least 0.9, where 1 is the maximum; inactive = score below 0.9.

In PubChem BioAssay (EPA / NIEHS) one finds outcome and AC50 data, which are given here for four molecules.

Holding throughout (conditions): mRNA level, 48 h; actives raise or lower the signal
Read-out in assay [1]: DNA damage-inducible transcript 3 (DDIT3), DDIT3 (gene 1649)
Briefly: LTEA_HepaRG_DDIT3: Life Technologies and Expression Analysis (LTEA) Assay for DNA damage-inducible transcript 3 (DDIT3) using HepaRG (AID 2283488). The method, boiled down: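 qRT-PCR readout (Fluidigm TaqMan), housekeeping-normalized to ACTB, GAPDH, POLR2A. HepaRG cells, 48 h exposure, 8-point half-log series from 100 uM in 0.5% DMSO, duplicates. Gain or loss of signal fitted against DMSO baseline.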

Read-out in assay [2]: Pro-epidermal growth factor (Homo sapiens) (UniProt P01133)
Briefly: LTEA_HepaRG_EGF: Life Technologies and Expression Analysis (LTEA) Assay for Epidermal growth factor (EGF) using HepaRG (AID 2283489). The method, boiled down:
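HepaRG cells (~100,000/well, 48 h pre-culture) exposed in duplicate for 48 h in serum-free induction medium to 8 half-log concentrations up to 100 uM in 0.5% DMSO. EGF mRNA by qRT-PCR, normalized to ACTB/GAPDH/POLR2A; bidirectional fit versus DMSO.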

Read-out in assay [3]: Early growth response protein 1 (EGR1) transcription factor, EGR1 (gene 1958)
The assay can be described thus: LTEA_HepaRG_EGR1: Life Technologies and Expression Analysis (LTEA) Assay for Early growth response protein 1 (EGR1) transcription factor using HepaRG (AID 2283490). In outline:
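EGR1 transcript levels quantified by qRT-PCR (Fluidigm arrays) against three housekeeping genes after 48 h chemical exposure of HepaRG cells. Eight-point half-log series topping at 100 uM, 0.5% DMSO vehicle, analyzed for gain or loss.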

Read-out in assay [4]: Ezrin (EZR), EZR (gene 7430)
Briefly: LTEA_HepaRG_EZR: Life Technologies and Expression Analysis (LTEA) Assay for Ezrin (EZR) using HepaRG (AID 2283491). In outline: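 Gain or loss of EZR mRNA is scored relative to 0.5% DMSO in human HepaRG cultures treated 48 h with test chemicals in duplicate, eight half-log concentrations from 100 uM.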

Read-out in the next assay: CYP3A5 (gene 1577)
The assay can be described thus: LTEA_HepaRG_CYP3A5: Life Technologies and Expression Analysis (LTEA) Assay for CYP3A5 using HepaRG (AID 2283493). The method, boiled down:
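qRT-PCR read-out: CYP3A5 transcript in HepaRG lysates, housekeeping-normalized (ACTB/GAPDH/POLR2A), fitted bidirectionally against 0.5% DMSO baseline. Exposure 48 h, eight half-log concentrations up to 100 uM, duplicates.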

Read-out in assay [5]: Fatty Acid-Binding Protein 1 (FABP1), FABP1 (gene 2168)
The assay can be described thus: LTEA_HepaRG_FABP1: Life Technologies and Expression Analysis (LTEA) Assay for Fatty Acid-Binding Protein 1 (FABP1) using HepaRG (AID 2283494). The method, boiled down: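 FABP1 expression by TaqMan qRT-PCR, normalised to three housekeeping genes, in HepaRG cells after 48 h chemical treatment. Eight-point half-log series topping at 100 uM in 0.5% DMSO, duplicates; gain or loss fitted relative to vehicle.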

Read-out in assay [6]: Cytochrome P450 4A22 (Homo sapiens) (UniProt Q5TCH4)
The assay can be described thus: LTEA_HepaRG_CYP4A22: Life Technologies and Expression Analysis (LTEA) Assay for Cytochrome P450 4A22 (CYP4A22) using HepaRG (AID 2283495). In outline: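 Differentiated HepaRG cells in serum-free induction medium exposed 48 h in duplicate to eight half-log concentrations up to 100 uM in 0.5% DMSO. CYP4A22 mRNA quantified by TaqMan qRT-PCR, normalized to ACTB, GAPDH and POLR2A; bidirectional fit versus DMSO.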

Read-out in assay [7]: Glutathione S-Transferase (GSTA2), GSTA2 (gene 2939)
Briefly: LTEA_HepaRG_GSTA2: Life Technologies and Expression Analysis (LTEA) Assay for Glutathione S-Transferase (GSTA2) using HepaRG (AID 2283497). The method, boiled down:
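GSTA2 transcript levels came from Fluidigm TaqMan qRT-PCR normalized to three housekeeping genes, fitted in both directions against DMSO. HepaRG cultures received chemicals for 48 h in serum-free induction medium (0.5% DMSO), 8 half-log concentrations up to 100 uM, duplicate.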

Read-out in assay [8]: Glutamate-cysteine ligase catalytic (GCLC), GCLC (gene 2729)
The assay can be described thus: LTEA_HepaRG_GCLC: Life Technologies and Expression Analysis (LTEA) Assay for Glutamate-cysteine ligase catalytic (GCLC) using HepaRG (AID 2283498). The method, boiled down: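 Expression by TaqMan qRT-PCR, normalized to three housekeeping genes (ACTB, GAPDH, POLR2A), with up- or down-regulation fitted against DMSO. HepaRG cells dosed in duplicate for 48 h with 8 half-log concentrations up to 100 uM, vehicle 0.5% DMSO.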

Read-out in assay [9]: growth arrest and DNA damage 45 (GADD45G), GADD45G (gene 10912)
Briefly: LTEA_HepaRG_GADD45G: Life Technologies and Expression Analysis (LTEA) Assay for growth arrest and DNA damage 45 (GADD45G) using HepaRG (AID 2283499). In outline:
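Differentiated human HepaRG cells, 48 h post-plating, exposed 48 h in serum-free induction medium to 8 half-log concentrations (top 100 uM, 0.5% DMSO) in duplicate. GADD45G mRNA measured by Fluidigm TaqMan qRT-PCR, normalized to ACTB, GAPDH, POLR2A; bidirectional fit versus DMSO.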

Read-out in assay [10]: Glutathione S-transferase M3 (GSTM3), GSTM3 (gene 2947)
The assay can be described thus: LTEA_HepaRG_GSTM3: Life Technologies and Expression Analysis (LTEA) Assay for Glutathione S-transferase M3 (GSTM3) using HepaRG (AID 2283501). The method, boiled down:
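Differentiated human HepaRG cells were exposed in duplicate for 48 h in serum-free induction medium, 8 points from 100 uM top in half-log steps, 0.5% DMSO. GSTM3 mRNA was measured by TaqMan qRT-PCR, normalized to ACTB, GAPDH and POLR2A; bidirectional fit versus DMSO.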

Read-out in assay [11]: Hypoxia-inducible factor 1-alpha (Homo sapiens) (UniProt Q16665)
Briefly: LTEA_HepaRG_HIF1A: Life Technologies and Expression Analysis (LTEA) Assay for Hypoxia-inducible factor 1 (HIF1A) Trancription factor using HepaRG (AID 2283503). In outline:
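Gain- or loss-of-signal HIF1A mRNA changes are fitted against a DMSO baseline. HepaRG cultures receive eight concentrations, highest 100 uM, for 48 h in serum-free induction medium with 0.5% DMSO.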

Read-out in assay [12]: 3-Hydroxy-3-Methylglutaryl-CoA Synthase 2 (HMGCS2), HMGCS2 (gene 3158)
The assay can be described thus: LTEA_HepaRG_HMGCS2: Life Technologies and Expression Analysis (LTEA) Assay for 3-Hydroxy-3-Methylglutaryl-CoA Synthase 2 (HMGCS2) using HepaRG (AID 2283504). The method, boiled down: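 Human HepaRG cells in serum-free induction medium were exposed in duplicate for 48 h to 8-point half-log series from 100 uM top in 0.5% DMSO. HMGCS2 mRNA measured by TaqMan qRT-PCR, normalised to ACTB, GAPDH, POLR2A; bidirectional fit versus DMSO.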

Read-out in another assay: HGF (gene 3082)
The assay can be described thus: LTEA_HepaRG_HGF: Life Technologies and Expression Analysis (LTEA) Assay for Hepatocyte Growth Facto (HGF) using HepaRG (AID 2283505). In outline:
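Differentiated HepaRG cells in serum-free induction medium exposed 48 h in duplicate, 8 half-log concentrations from 100 uM in 0.5% DMSO. HGF mRNA by qRT-PCR, normalised to ACTB, GAPDH, POLR2A; bidirectional fitting.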

Read-out in assay [13]: Insulin Like Growth Factor 1 (IGF1), IGF1 (gene 3479)
The assay can be described thus: LTEA_HepaRG_IGF1: Life Technologies and Expression Analysis (LTEA) Assay for Insulin Like Growth Factor 1 (IGF1) using HepaRG (AID 2283506). In outline:
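qRT-PCR readout of IGF1 mRNA, normalized to three housekeeping genes, after 48 h chemical exposure of HepaRG cells. Concentrations: 8-point half-log series, top 100 uM, 0.5% DMSO vehicle. Gain or loss fitted against DMSO baseline.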

Read-out in assay [14]: Intercellular Adhesion Molecule 1 (ICAM1), ICAM1 (gene 3383)
The assay can be described thus: LTEA_HepaRG_ICAM1: Life Technologies and Expression Analysis (LTEA) Assay for Intercellular Adhesion Molecule 1 (ICAM1) using HepaRG (AID 2283507). In outline:
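Differentiated human HepaRG cells in serum-free induction medium exposed 48 h in duplicate to 8 half-log concentrations (top 100 uM, 0.5% DMSO). ICAM1 mRNA quantified by TaqMan qRT-PCR, normalized to ACTB, GAPDH and POLR2A; bidirectional fitting versus DMSO.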

Read-out in assay [15]: Heat shock 70 kDa protein 1 (HSPA1A), gene 3303
Briefly: LTEA_HepaRG_HSPA1A: Life Technologies and Expression Analysis (LTEA) Assay for Heat shock 70 kDa protein 1 (HSPA1A) using HepaRG (AID 2283502). The method, boiled down: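 HepaRG, 48 h exposure, 8-pt half-log CRC from 100 uM in 0.5% DMSO, duplicates. Readout: TaqMan qRT-PCR of HSPA1A mRNA, housekeeping-normalized (ACTB/GAPDH/POLR2A). Bidirectional fit vs 0.5% DMSO baseline.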

Read-out in assay [16]: Glutamate-cysteine ligase regulatory (GCLM), GCLM (gene 2730)
Briefly: LTEA_HepaRG_GCLM: Life Technologies and Expression Analysis (LTEA) Assay for Glutamate-cysteine ligase regulatory (GCLM) using HepaRG (AID 2283500). In outline: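 HepaRG, 48 h dosing, 100 uM top, half-log x8, 0.5% DMSO vehicle. Readout: GCLM mRNA by TaqMan qRT-PCR, housekeeping-normalized (ACTB/GAPDH/POLR2A). Curves fit bidirectionally vs DMSO baseline.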

Chain of Hypoxia-inducible factor 1-alpha (Homo sapiens) (Q16665 whole entry, looked up): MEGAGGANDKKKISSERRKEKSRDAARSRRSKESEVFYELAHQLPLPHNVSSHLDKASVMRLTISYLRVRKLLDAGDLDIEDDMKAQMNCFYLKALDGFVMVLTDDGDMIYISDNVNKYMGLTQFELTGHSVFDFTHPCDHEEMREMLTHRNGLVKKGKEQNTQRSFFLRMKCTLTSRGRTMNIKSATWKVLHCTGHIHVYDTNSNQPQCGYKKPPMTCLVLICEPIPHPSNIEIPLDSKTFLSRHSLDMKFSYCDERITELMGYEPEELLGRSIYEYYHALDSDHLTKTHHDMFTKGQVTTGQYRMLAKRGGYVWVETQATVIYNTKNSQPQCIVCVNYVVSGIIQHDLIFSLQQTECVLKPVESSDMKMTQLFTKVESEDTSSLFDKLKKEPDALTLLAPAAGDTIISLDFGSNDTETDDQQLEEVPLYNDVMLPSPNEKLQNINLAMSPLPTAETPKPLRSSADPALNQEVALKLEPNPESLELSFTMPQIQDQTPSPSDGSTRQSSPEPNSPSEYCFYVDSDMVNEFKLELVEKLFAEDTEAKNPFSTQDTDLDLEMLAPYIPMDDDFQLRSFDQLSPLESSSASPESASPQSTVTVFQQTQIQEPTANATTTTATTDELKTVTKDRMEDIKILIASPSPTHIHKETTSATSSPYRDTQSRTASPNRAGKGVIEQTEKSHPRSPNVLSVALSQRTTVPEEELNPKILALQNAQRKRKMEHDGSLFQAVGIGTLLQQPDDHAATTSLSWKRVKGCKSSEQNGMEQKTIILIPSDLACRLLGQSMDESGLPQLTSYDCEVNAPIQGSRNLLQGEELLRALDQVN

For the molecule `CNC(=O)ON=C(C)SC`, the molecule was classed as inactive (in [1]; in [2]; in [3]; in assay [4]; in the assay with CYP3A5 (gene 1577); in assay [5]). In addition, the outcome in assay [6], in assay [7], in assay [8], in assay [9], in assay [10] and in assay [11] was inactive. Moreover, the molecule was called inactive (in assay [12]; in the assay with HGF (gene 3082); in assay [13]; in assay [14]).
Turning to `CCC(=NOC/C=C/Cl)C1=C(O)CC(C2CCOCC2)CC1=O` (stereo unspecified), the molecule was called inactive (in assay [1]; in [2]; in [3]; in assay [4]; with CYP3A5 (gene 1577); in [5]). The call in assay [6], in assay [7], in assay [8], in assay [9], in [11] and in [12] was inactive. In addition, the molecule was called inactive (in the assay with HGF (gene 3082); in [14]).
Usually AC50 stands for the concentration giving half of the maximal activity seen. On to `Cc1cc(C2CC2)nc(Nc2ccccc2)n1`, for which the result (in assay [1]; in assay [2]; in assay [3]; in assay [4]; with CYP3A5 (gene 1577); in assay [5]) was inactive. Further, the molecule was classed as inactive in [6], in [7], in [8], in [15], in [11] and in [12]. Further, the molecule was called inactive (in the assay with HGF (gene 3082); in assay [14]). In assay [9], the AC50 was 29.7 µM (active).
On to `N#CSCSC#N`, for which the molecule was called inactive in [1], in assay [2], in assay [3], in assay [4], in [8] and in [9]. Further, the molecule was called inactive (in assay [11]; in the assay with HGF (gene 3082); in assay [13]; in assay [14]). Also, the AC50 in the assay with CYP3A5 (gene 1577) is 50 µM (active); in [5], 86.2 µM (active); in [6], 90.6 µM (active); in assay [7] it was 76.2 µM (active); in assay [16], 80.6 µM (active); in [12], 82.1 µM (active).
